PubChem BioAssay (NCATS)
Inconclusive results are not listed. Active and inactive are the calls of the source. The call rests on the fitted dose curve; in most records, active means well fitted curve in the direction sought with a large enough effect; inconclusive means small, poorly fitted or top-dose-only effect, or another doubt; inactive means no such curve, though single readings can be large; an effect the other way counts as inactive or inconclusive.

Legend:
[1] = qHTS for compounds that reverse cellular toxicity of Amyloid beta (A-beta) peptide in yeast: LOPAC Validation Assay (AID 720559); conditions: yeast expressing A-beta; Potency: rescue of growth toxicity; series mostly up to 46.1 µM
How it was run: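 Activity is expressed relative to DMSO and an equimolar ferric chloride/clioquinol mix. Compounds were pinned into medium with A-beta-expressing yeast, grown 48 hr at 30 C, then read by absorbance at 600 nm.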

[2] = qHTS for Activators of Parkin Expression: LOPAC Validation Assay (FLuc Reporter) (AID 720573); conditions: Cell line, PRKN promoter firefly luciferase reporter; series mostly up to 46.1 µM
How it was run: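 A neuronal cell line harbouring FLuc and NLuc reporters behind the Parkin promoter was exposed to compounds for 24 h. Firefly luciferase signal, measured after 10 min with detection reagent, was scaled to DMSO and positive-control wells.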

[3] = biological target: T1, Hexokinase-4 (Homo sapiens) + Glucokinase regulatory protein (Homo sapiens) (UniProt P35557+Q14397); experiment: qHTS assay for inhibitors of recombinant human GCK-GKRP interaction: ADP-Glo assay (AID 743206); conditions: ADP-Glo luminescence, 60 min; series mostly up to 76.9 µM
T1 sequence (P35557 whole entry, looked up): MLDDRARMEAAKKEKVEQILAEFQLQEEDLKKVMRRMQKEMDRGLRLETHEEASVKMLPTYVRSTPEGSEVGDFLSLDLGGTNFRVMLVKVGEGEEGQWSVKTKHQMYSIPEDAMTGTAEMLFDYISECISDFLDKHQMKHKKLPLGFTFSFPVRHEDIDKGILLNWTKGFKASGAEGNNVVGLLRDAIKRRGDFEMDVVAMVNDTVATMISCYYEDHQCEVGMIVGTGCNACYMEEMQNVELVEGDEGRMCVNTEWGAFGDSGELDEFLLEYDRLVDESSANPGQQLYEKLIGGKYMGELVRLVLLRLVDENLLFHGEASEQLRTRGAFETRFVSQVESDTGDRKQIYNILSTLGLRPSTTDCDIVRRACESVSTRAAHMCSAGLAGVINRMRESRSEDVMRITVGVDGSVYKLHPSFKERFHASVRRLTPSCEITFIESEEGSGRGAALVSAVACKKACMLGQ
T1 sequence (Q14397 whole entry, looked up): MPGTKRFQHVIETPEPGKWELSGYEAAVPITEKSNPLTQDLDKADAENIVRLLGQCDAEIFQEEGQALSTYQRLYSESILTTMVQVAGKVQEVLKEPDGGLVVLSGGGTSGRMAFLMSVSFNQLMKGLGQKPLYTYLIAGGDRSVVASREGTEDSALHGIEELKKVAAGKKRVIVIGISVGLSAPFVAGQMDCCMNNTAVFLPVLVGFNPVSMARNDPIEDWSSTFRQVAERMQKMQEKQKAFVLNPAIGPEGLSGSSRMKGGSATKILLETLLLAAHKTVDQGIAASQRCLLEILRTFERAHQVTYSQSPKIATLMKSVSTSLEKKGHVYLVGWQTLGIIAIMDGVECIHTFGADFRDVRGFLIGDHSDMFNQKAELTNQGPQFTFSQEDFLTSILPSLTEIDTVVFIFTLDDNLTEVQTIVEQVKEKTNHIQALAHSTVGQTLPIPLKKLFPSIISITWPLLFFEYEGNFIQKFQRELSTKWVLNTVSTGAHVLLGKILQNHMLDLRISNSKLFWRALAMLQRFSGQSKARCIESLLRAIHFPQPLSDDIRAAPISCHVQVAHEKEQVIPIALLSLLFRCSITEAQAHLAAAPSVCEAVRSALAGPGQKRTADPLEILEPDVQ
How it was run: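 Pin-transferred compounds meet a 15 nM GST-GCK/15 nM FLAG-GKRP/2 uM S6P mix (dispense concentrations). ATP is then added to 0.4 mM final with 5 mM glucose, and the reaction runs 60 min at room temperature. ADP is quantified luminescently.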

[4] = biological target: T1, Hexokinase-4 (Homo sapiens) + Glucokinase regulatory protein (Homo sapiens); experiment: qHTS assay for inhibitors of recombinant human GCK-GKRP interaction: HTRF assay (AID 743207); conditions: recombinant GCK-GKRP HTRF binding, 60 min, with sorbitol-6-phosphate; series mostly up to 57.5 µM
How it was run: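 Steps: dispense GCK–GKRP complex (5 nM each, GST- and FLAG-tagged) with 2 uM S6P; pin in compounds; add XL665/Eu-cryptate-labelled antibodies; incubate 60 min at room temperature; read time-resolved FRET at 665 and 615 nm.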

[5] = qHTS for Activators of Parkin Expression: LOPAC Validation Assay (NLuc Reporter) (AID 720572); conditions: Parkin promoter NanoLuc reporter cells, luminescence; series mostly up to 46.1 µM
How it was run: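 NLuc signal, read 10 min after reagent and following a prior FLuc read, is normalized to DMSO (0) and positive controls (100%). Cells: neuronal Parkin-promoter coincidence reporter line; compounds tested 7-point, 24 h, 37 C, 5% CO2.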

[6] = biological target: T1, Hexokinase-4 (Homo sapiens) + Glucokinase regulatory protein (Homo sapiens); experiment: qHTS assay for inhibitors of recombinant human GCK-GKRP interaction: Diaphorase-coupled assay (AID 743205); conditions: G6PDH/diaphorase resorufin fluorescence; series mostly up to 57.5 µM
How it was run: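 Inhibitors of the GCK–GKRP complex relieve GKRP suppression of GCK, detected through a G6PDH–diaphorase cascade reducing resazurin. Human GST-GCK and FLAG-GKRP are used at 10 nM with 5 mM glucose and 0.4 mM ATP.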

Measured: Potency

CN(C)c1nc2c(Br)c(Br)c(Br)c(Br)c2[nH]1
inactive: [1] | [2] | [3] | [4]

N.N.N.N.N.N.N.N.N.N.N.N.N.N.O.O.[Ru+4].[Ru+5].[Ru+5]
inactive: [1] | [5] | [6] | [3]

O=c1[nH]c2cc(Cl)c(Cl)cc2[nH]c1=O
not listed: [2]
inactive: all other assays above

O=C(O)/C=C/C(O)c1ccc(Cl)cc1 (stereo unspecified)
inactive: [5] | [2] | [6] | [4]

CN(C)c1ccc(/C=C2\C(=O)Nc3ccccc32)cc1
not listed: [2]
inactive: all other assays above

O=C1/C(=C/c2ccsc2)CC/C1=C\c1cccs1
not listed: [2]
inactive: all other assays above

CCCCCCCCCCCCCCCC(=O)NCC(COP(=O)([O-])OCC[N+](C)(C)C)OCC (stereo unspecified)
not listed: [2]
inactive: all other assays above

C[N+](C)(CCCCCC[N+](C)(C)CCCN1C(=O)c2cccc3cccc(c23)C1=O)CCCN1C(=O)c2cccc3cccc(c23)C1=O
not listed: [2]
inactive: all other assays above

O=Nc1ccc2oc(=O)ccc2c1
not listed: [2]
inactive: all other assays above

O=C(O)c1cc(=O)c2c(Cl)cc(Cl)cc2[nH]1
not listed: [2]
inactive: all other assays above

Oc1ccc(C2CNCc3sccc32)cc1O (stereo unspecified)
inactive: [5] | [2] | [3] | [4]

CC(C)ON([C@@H](C(=O)NO)C(C)C)S(=O)(=O)c1ccc(-c2ccccc2)cc1
not listed: [1]
inactive: all other assays above
